# A selection: hits, their analogues and other compounds. The true share with any hit is near 1.6%.
# KCNQ2 inh: blocks the rat KCNQ2 potassium channel. O88943. CHO-K1 KCNQ2, FluxOR thallium flux, 20 min; hits give low values. B-score at 10 µM. 1.1% of 310,000 active. AID 2156;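 active = fluorescence ratio B-score at most minus 3 library SDs, with starting brightness B-score within 2 library SDs, cut at about -5.5 in these data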
# KCNQ2 pot: KCNQ2 (rat) channel potentiation; O88943; CHO-K1 KCNQ2, FluxOR thallium flux fluorescence; hits give high values; B-score at 10 µM; 0.54% of 310,000 active;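 active = fluorescence ratio B-score at least 3 SD of library B-scores, with initial fluorescence B-score within 3 of them, cut at about 5.3 in these data; same plate scores as AID 2156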;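 also: B-score of peak minus minimum over baseline fluorescence ratio after K+ and Tl+ stimulus; positive B-score means potentiation of KCNQ2 with more thallium influx and brighter signal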
# Kir21 confirm: confirmation of mouse Kir2.1 potassium channel inhibitors; 41% of 2,300 active; shares compounds with KCNQ2 pot; AID 2032; Tl flux remaining, % of negative control (hits give low values), % at 10 µM; Kir2.1-expressing cells, FluxOR thallium flux fluorescence; hits give low values;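 active = Primary-screen hit whose thallium flux fell at least 3 control SD below untreated wells in both duplicates, with normal baseline fluorescence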;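 also: 0% = blank wells without stimulus and 100% = stimulated no-compound controls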
# HEK293 Tl flux: counter-screen for Kir2.1 inhibitors: effect in parental HEK293 cells. 19% of 2,300 active. FluxOR signal as % of negative control (100 = no effect), % at 10 µM. FluxOR thallium flux fluorescence; 0% = unstimulated blank wells. shares compounds with KCNQ2 pot;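 active = dye signal at least 3 control SD above or below untreated wells in both duplicates, raw fluorescence within 3, either direction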;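 also: percent is based on the flux ratio of peak minus minimum fluorescence over baseline F0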
# CHO-K1 Tl ctr: counter-screen for KCNQ2 potentiators: effect in parental CHO-K1 cells | shares compounds with KCNQ2 pot | FluxOR thallium flux fluorescence; zero = vehicle mean+3SD, 100% = vehicle-minus-blank window | activity increase over 3SD of controls, % at 10 µM | 43% of 1,200 active;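 active = signal rise of at least 3 SD above the untreated control mean, in both duplicate wells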;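 also: counter screen of KCNQ2 potentiator hits so any rise reflects channel-independent effects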
# KCNQ1 sel pot: human KCNQ1 counter-target activity of KCNQ2 potentiators; activation over 3SD threshold, % at 10 µM; shares compounds with KCNQ2 pot; CHO KCNQ1 stable, FluxOR thallium flux fluorescence; beyond 3SD, as % of vehicle-control signal; 28% of 1,200 active;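 active = fluorescence ratio rise of at least 3 SD of vehicle wells above their mean, in both replicate wells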;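 also: 0% = vehicle mean plus 3 SD and 100% = vehicle minus unstimulated blank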
# KCNQ2 pot conf: rat KCNQ2 channel potentiator confirmation | shares compounds with KCNQ2 pot | CHO-KCNQ2 cells, FluxOR thallium flux fluorescence | potentiation, less the hit threshold, % at 10 µM | 68% of 1,200 active;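 active = fluorescence ratio rising 3 SD or more over the vehicle control mean in both replicates, plus primary screen hit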;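 also: peak minus minimum thallium fluorescence divided by baseline after K/Tl stimulus; 0% = vehicle mean plus 3 SD and 100% = vehicle minus unstimulated blank difference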
# Kir21 spec: mouse Kir2.1 off-target activity of KCNQ2 potentiators; shares compounds with KCNQ2 pot; HEK293 Kir2.1, FluxOR thallium flux fluorescence; activity over 3SD threshold, % at 10 µM; 2% of 1,200 active;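 active = fluorescence ratio rise of at least 3 SD above the vehicle-control mean, seen in both replicates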;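 also: 0% = vehicle mean plus 3 SD and 100% = vehicle minus no-stimulus blank window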
# KCNQ2 W236L pot: KCNQ2 potentiators acting on retigabine-insensitive rat KCNQ2 W236L mutant; shares compounds with KCNQ2 pot; CHO KCNQ2-W236L, automated patch clamp current; current increase over 3SD of negative controls (%), hits give high values, % at 25 µM; 10% of 940 active;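 active = current increase at least 3 SD of the untreated controls above them in both duplicate recordings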
# Target sequence (O88943 whole entry W236L, looked up): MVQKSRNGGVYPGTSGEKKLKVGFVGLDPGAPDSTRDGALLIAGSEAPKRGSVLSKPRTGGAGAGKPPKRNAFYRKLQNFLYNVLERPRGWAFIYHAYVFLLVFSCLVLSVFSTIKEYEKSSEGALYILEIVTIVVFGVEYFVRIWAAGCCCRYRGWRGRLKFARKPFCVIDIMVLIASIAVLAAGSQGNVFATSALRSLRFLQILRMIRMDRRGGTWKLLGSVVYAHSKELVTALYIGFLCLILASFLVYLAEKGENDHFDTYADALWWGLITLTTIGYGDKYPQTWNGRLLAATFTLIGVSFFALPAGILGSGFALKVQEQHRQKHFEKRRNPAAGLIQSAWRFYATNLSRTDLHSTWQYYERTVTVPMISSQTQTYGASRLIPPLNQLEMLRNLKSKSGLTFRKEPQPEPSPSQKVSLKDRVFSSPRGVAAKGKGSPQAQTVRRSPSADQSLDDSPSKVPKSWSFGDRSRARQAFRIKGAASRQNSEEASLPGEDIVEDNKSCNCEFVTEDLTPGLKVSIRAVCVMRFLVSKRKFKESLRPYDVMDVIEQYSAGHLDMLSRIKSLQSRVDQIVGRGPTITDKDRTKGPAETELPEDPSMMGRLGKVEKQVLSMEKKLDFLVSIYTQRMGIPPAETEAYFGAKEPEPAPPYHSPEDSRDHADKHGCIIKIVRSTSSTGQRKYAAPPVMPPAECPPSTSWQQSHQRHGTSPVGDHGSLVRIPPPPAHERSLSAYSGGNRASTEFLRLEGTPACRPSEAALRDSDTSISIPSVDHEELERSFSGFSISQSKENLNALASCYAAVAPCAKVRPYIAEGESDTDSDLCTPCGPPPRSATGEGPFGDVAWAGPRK
# * marks the source's active call; other numbers are inactive results; i = inactive; / = no result shown; ! = not active in a repeat.
SMILES,KCNQ2 inh,KCNQ2 pot,Kir21 confirm,HEK293 Tl flux,others
CCn1cc(CCC(=O)NC(C)c2ccccc2)c2ccccc21 (centres undefined),i,0.65,i,i,
COc1cccc(CC(=O)Nc2ccc3c(c2)CCC3)c1,i,6*,i,i,CHO-K1 Tl ctr=-14;KCNQ1 sel pot=-18;KCNQ2 pot conf=12*;Kir21 spec=-30;KCNQ2 W236L pot=i
O=C(c1cc(Cl)ccc1Cl)N1CCN(c2ccccn2)CC1,i,/,/,/,
Cc1ccc(NC(=O)N2CCCC(c3ccccc3)C2)cc1 (centres undefined),i,/,/,/,
O=C(C1=C(Nc2ccccc2)c2ccccc2S(=O)(=O)N1)c1ccccc1,i,0.03,/,/,
CC(=O)N1CCN(C(=O)c2ccc(S(=O)(=O)Nc3cccc(C(F)(F)F)c3)cc2)CC1,i,0.66,i,i,
CCCCc1cc(O)c(CCCC)c(O)c1,i,8.7*,/,/,CHO-K1 Tl ctr=-16;KCNQ1 sel pot=-15;KCNQ2 pot conf=38*;Kir21 spec=-55;KCNQ2 W236L pot=i
COc1cc(C)c(C(=O)Oc2cc(C)c(C(=O)O)c(O)c2C)c(O)c1C,i,5.2,/,/,
CCOc1ccc(S(=O)(=O)N2CCC(C(=O)N3CCN(C)CC3)CC2)cc1Cl,i,0.01,/,/,
C=CCN1C(=O)CSc2ccc(C(=O)N3CCC(C)CC3)cc21,i,2.3,/,/,
Oc1ccc(Nc2nc(-c3ccc4ccccc4c3)cs2)cc1,i,/,/,/,
Cc1ccccc1CC(=O)NC1CCCc2ccccc21 (centres undefined),i,/,/,/,
Cn1c(N)c(N2CCCCC2)c(=O)n(CC(=O)Nc2ccc(Cl)c(Cl)c2)c1=O,i,17*,i,i,CHO-K1 Tl ctr=-7;KCNQ1 sel pot=-15;KCNQ2 pot conf=47*;Kir21 spec=-35;KCNQ2 W236L pot=i
CC(C(=O)N1CCCCC1)n1sc2ccccc2c1=O (centres undefined),i,/,/,/,
O=c1[nH]c2cc3c(cc2cc1C(c1nnnn1C1CCCC1)N1CCSCC1)OCCO3 (centres undefined),i,0.87,/,/,
COc1ccc(NC(=O)CC2CCCC2)cc1OC,i,/,/,/,
CCOC(=O)c1c(-c2ccccc2)c2cc(OC)ccc2n1CCCN(C)C,i,/,36%*,i,
O/N=C1\CC(O)Cc2nonc21 (centres undefined),i,0.03,/,/,
O=C1C2C(C(=O)N1/N=C/c1cc([N+](=O)[O-])ccc1O)C1C=CC2C12CC2 (centres undefined),i,/,/,/,
COC(=O)c1sc(NC(=S)NC(=O)c2ccccc2C)nc1C,i,12*,i,302%*,CHO-K1 Tl ctr=-4;KCNQ1 sel pot=33*;KCNQ2 pot conf=47*;Kir21 spec=-37;KCNQ2 W236L pot=i
COc1ccc(-n2c(-c3ccc(Cl)cc3)c[n+]3c2CCc2ccccc2-3)cc1,i,/,/,/,
CCc1ccc(NC(=O)C(=O)NNC(=O)c2cccc(OC)c2)cc1,i,6.4*,i,196%*,CHO-K1 Tl ctr=5.0*;KCNQ1 sel pot=-13;KCNQ2 pot conf=4.9*;Kir21 spec=-21;KCNQ2 W236L pot=i
CC(=O)N(CC(C)(C)CC=C(C)C)c1ccccc1,i,/,54%*,i,
COc1ccc(/C=N/Nc2cc(C)nc3c(C)cccc23)cc1,i,/,/,/,
Cc1ccc(NS(=O)(=O)c2cc(Br)cnc2N)c(Cl)c1,i,0.02,/,/,
SMILES,KCNQ2 inh,KCNQ2 pot,Kir21 confirm,HEK293 Tl flux,others
COc1ccc(-c2cc(-c3ccc(C)cc3)n[nH]2)c(O)c1,i,7*,i,i,CHO-K1 Tl ctr=16*;KCNQ1 sel pot=-14;KCNQ2 pot conf=-32;Kir21 spec=-39
CCn1cc(C(=O)Nn2cnnc2)c(=O)c2ccc(C)nc21,i,0.12,/,/,
COc1cc(CC(=O)Nc2ccc3c(c2)CCC3)cc(OC)c1OC,i,0.88,/,/,
CC(CCc1ccccc1)NC(=O)COC(=O)CC1CC2CCC1C2 (centres undefined),i,/,/,/,
CCCCn1c(-c2cccs2)nc2oc3ccccc3c(=O)c2c1=O,i,0.86,/,/,
CC1(C)CC(=O)C2=C(C1)OC1=C(C(=O)CC(C)(C)C1)C2c1ccc(O)cc1O,i,/,/,/,
O=[N+]([O-])c1c(Nc2ccc(O)cc2)cc(Cl)c2nonc12,-10*,-10,66%*,i,
CCCCCCCCCC[n+]1cccc2c3ccccc3ccc21,i,/,7.5%*,i,
CCCOc1ccc(C(=O)CCN2CCCCC2)cc1,i,/,/,/,
COc1cc(OC)c(NS(=O)(=O)c2cc(Br)cnc2N)cc1Cl,i,0.48,72%*,72%*,
O=C(CCS(=O)(=O)c1cccc2nonc12)NC1CCCCCC1,i,11*,i,i,CHO-K1 Tl ctr=33*;KCNQ1 sel pot=-13;KCNQ2 pot conf=36*;Kir21 spec=-40;KCNQ2 W236L pot=i
O=C(Cn1ncc2c3ccccc3n(Cc3cccc(Cl)c3)c2c1=O)NCC1CCCO1 (centres undefined),i,8.2*,i,i,CHO-K1 Tl ctr=69*;KCNQ1 sel pot=-27;KCNQ2 pot conf=2.4*;Kir21 spec=-16;KCNQ2 W236L pot=i
CCOC(=O)Cc1csc(Nc2ccc(Cl)cc2)n1,i,/,/,/,
COc1ccc(-c2noc(CCCOc3ccc(Cl)cc3Cl)n2)cc1,i,/,/,/,
CC(C)c1nnc(NC(=O)CC23CC4CC(CC(C4)C2)C3)s1,i,/,/,/,
COc1ccc2c(c1)CCCN2C(N)=Nc1ccc(Cl)cc1,i,1.1,37%*,i,
COc1ccc(/C=N/NC(=O)c2cc3c(ccc4ccccc43)o2)cc1OC,i,0.7,/,/,
CCOC(=O)CNC(=O)c1c(C)nn(-c2ccccc2)c1Cl,i,0.71,/,/,
CCOC(=O)N1c2ccccc2Sc2ccccc21,i,/,/,/,
COc1ccc(C(=O)CSc2nc(C(C)(C)C)nc3ccccc23)cc1,i,13*,/,/,CHO-K1 Tl ctr=-7;KCNQ1 sel pot=60*;KCNQ2 pot conf=20*;Kir21 spec=-51;KCNQ2 W236L pot=i
NC(=O)CSc1nc2c(c(=O)n1-c1ccccc1)C1(CCCCC1)Cc1ccccc1-2,i,0.74,/,/,
COC(=O)c1sc(NC(=O)C2c3ccccc3Oc3ccccc32)c(C(=O)OC)c1C,i,/,/,/,
CCCn1c2ccccc2c2cnn(CC(=O)N(CC)CC)c(=O)c21,i,/,/,/,
Cc1cc(C)cc(OCC(=O)Nc2ccc3c4c(cccc24)CC3)c1,i,0.25,/,/,
COC(=O)C1=C(C(=O)OC)N2C=CC=CC2(C)C(C(=O)OC)=C1C(=O)OC (centres undefined),i,0.21,/,/,

# High-throughput results (PubChem BioAssay)
